Structures are written as SMILES. Where “and” joins values, the source holds several entries; their conditions need not be identical. Identical values can stand only once. This is part of a sample that, as a whole, favours compounds with a hit. Of some 79,000 tested, about 15% had one in any assay. Calls of active or inactive are those of the source. No stated cut-off is given here; in the data, active means growth inhibition above about 70%; inactive means the rest.

This experiment is described as follows: NCI Yeast Anticancer Drug Screen. Data for the cln2 rad14 strain (AID 165).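 Further: 0% = growth equal to vehicle treated cultures.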 The note with it: S. cerevisiae cln2 rad14 strain, at 5.0 µM (retest, dose inferred, filed as 0.5), hits give high values. A digest of the protocol: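 cln2 rad14 yeast strain; compound exposure; growth inhibition read vs vehicle controls.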
In the case of `Oc1c(Cl)cc(Cl)cc1Cc1cc(Cl)cc(Cl)c1O`, the growth inhibition is 97% (active) and 84% (active).
For `COc1cc(OC)c(OC)cc1/C=C\c1ccnc2ccccc12`, the growth inhibition is 18% (inactive).
Take `CC(C)C1=CC23CCC4C(C)(C(=O)O)CCCC4(C)C2CC1C1C(=O)OC(=O)C13` (stereo not drawn): the growth inhibition is 85% (active).
For `CN(C)c1nc(N)c(C#N)c(C#N)c1C#N` the value was 27% (inactive); for `C/C(=N\NC(=S)N1CCN(c2ccccn2)CC1)c1nccs1`, 52% (inactive).
In the case of `CCCCCCCCCCCCCCCCCCOCC(COP(=O)([O-])OCC[N+](C)(C)C)OC` (stereo not drawn) it was -1% (inactive).
Consider `COc1ccc2nc(C)cc(NCCCCCCCCCNc3cc(C)nc4ccc(OC)cc34)c2c1`, for which the growth inhibition was -11% (inactive).
With `CC1CC[P+](c2ccccc2)(c2ccccc2)c2c1ccc1ccccc21` (stereo not drawn), the growth inhibition was 30% (inactive).
On to `CC(C)C1=C(O)C2=C(C(=O)C1=O)C1(C)CCCC(C)(C)C1CC2O` (stereo not drawn), for which the growth inhibition is 46% (inactive).
As for `CC(=O)[O-].[O-]c1c(Cl)cc(Cl)cc1/C=N/Nc1ccccn1.[Zn+2]`, the growth inhibition is -1% (inactive).
Turning to `O=C(c1ccccc1)C(c1ccccc1)C(O)c1ccc([N+](=O)[O-])cc1` (stereo not drawn), the growth inhibition was 9% (inactive) and 3% (inactive).
In the case of `Clc1nc(Cl)c(Cl)c(Cl)n1` it was 11% (inactive); in that of `COc1cccc2c1C(=O)c1c(O)c3c(c(O)c1C2=O)C[C@@](O)(C(C)=O)C[C@@H]3OC1CC(N(C)C)C(O)C(C)O1` (stereo partly drawn), 96% (active); in that of `CN1C(c2ccccc2)CC(=NOCc2ccccc2)CC1c1ccccc1` (stereo not drawn), 65% (inactive).
On to `Cc1ccc(NCCN(C)C)c2c(=O)c3cc(O)ccc3sc12`, for which the growth inhibition was 15% (inactive).
As to `N#CC1(C2SCCS2=O)C2=C(C(=O)c3ccccc3C2=O)N2CCCC21` (stereo not drawn), the growth inhibition was 14% (inactive).
Consider `CCN(CC)CCC(=O)/C=C/c1ccccc1`, for which the growth inhibition was 42% (inactive).
In the case of `CC1(O)Cc2c(O)c3c(c(O)c2CC1O)C(=O)C=CC3=O` (stereo not drawn) it was 7% (inactive).
On to `Cc1ccc2c(c1)C1(C)OC(C=CC1=O)O2` (stereo not drawn), for which the growth inhibition is 82% (active).
As for `Fc1cccc(CSC(=S)Nc2ccc(F)c(F)c2)c1`, the growth inhibition is -2% (inactive).
For the compound `CCN(CCO)CCNc1ccc(C)c2sc3ccccc3c(=O)c12`, the growth inhibition is 21% (inactive).
Take `Cc1n(-c2ccccc2)c2c([n+]1Cc1ccc([N+](=O)[O-])cc1)C(=O)c1ccccc1C2=O`: the growth inhibition was 1% (inactive).
For the compound `CC(=O)OC1COC(n2c(N)c(C#N)c(-c3ccccc3)c(C#N)c2=S)C(OC(C)=O)C1OC(C)=O` (stereo not drawn), the growth inhibition was -18% (inactive) and 1% (inactive).
On to `O=c1[nH]c2cc([N+](=O)[O-])ccc2nc1/C=C(\O)c1ccc([N+](=O)[O-])cc1`, for which the growth inhibition is 4% (inactive).
With `Cc1n(Cc2ccccc2)c2c([n+]1C)C(=O)c1ccccc1C2=O`, the growth inhibition was 34% (inactive).
In the case of `CS(=O)(=O)OCCN(CCOS(C)(=O)=O)c1ccc(C=Nc2ccc(-c3csc(Cc4ccccc4)n3)cc2)c(Cl)c1` it was 7% (inactive); in that of `CCCCCCCCCCS(=O)CC(CO)NC(=O)/C=C/c1c(C)[nH]c(=O)[nH]c1=O` (stereo not drawn), 34% (inactive); in that of `C/C(=N\O)c1cc(Br)cc([N+](=O)[O-])c1O`, 13% (inactive).
As for `COc1cc2c(c(OC)c1OC)-c1ccc(SC)c(=O)cc1C(NC(=O)c1ccccc1)CC2` (stereo not drawn), the growth inhibition is 11% (inactive).
On to `COc1cccc2c1C(=O)c1c(O)c3c(c(O)c1C2=O)C[C@@](O)(C(C)=O)C[C@@H]3OC1CC(O)C(O)C(C)O1` (stereo partly drawn), for which the growth inhibition is 46% (inactive).
Regarding `CCCCCCCc1c(Cl)nc(Cl)nc1Cl`, the growth inhibition is 11% (inactive).
Turning to `O=C1/C(=C/c2ccc(Cl)cc2)CNC/C1=C\c1ccc(Cl)cc1`, the growth inhibition was 69% (inactive) and 44% (inactive).
As for `O=C1C(Cl)=C(N2CCN(C3=C(Cl)C(=O)c4ccccc4C3=O)CC2)C(=O)c2ccccc21`, the growth inhibition was 14% (inactive).
With `O=C1c2ccccc2-n2c1nc1ccccc1c2=O`, the growth inhibition was 30% (inactive).
`Nc1ccc(Cn2ccc3c4c(N)nc(N)nc4ccc32)cc1`: the growth inhibition was 6% (inactive).
Regarding `Nc1nc(N)c2c(Cl)c(CNc3ccc(Cl)c(Cl)c3)ccc2n1`, the growth inhibition was 46% (inactive).
With `Cc1cc(NCCCCCCCNc2cc(C)nc3cc([N+](=O)[O-])ccc23)c2ccc([N+](=O)[O-])cc2n1`, the growth inhibition is 14% (inactive).
For the compound `CCCCCCCCCCCCCCCCCC(=O)NCCO`, the growth inhibition is 1% (inactive).

Values taken from PubChem BioAssay (NCI).
